Hits are enriched below; roughly 4.7% of the tested compounds scored in any of these assays.
D1 agonist: agonists of human D1 dopamine receptor; P21728; HEK293 T-REx D1 cells, calcium flux, agonist mode; activation, % at 2 µM; 360,000 tested, 1% active; AID 504660; note: 0% is about no effect
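Inducible HEK293 T-REx D1 cells, force-coupled to calcium signalling, were plated at 4000 cells/well with tetracycline and held overnight at 30 C. After no-wash calcium dye loading, compound-evoked calcium rise over 180 s flagged agonists.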
TRHR PAM: allosterically enhances the human TRH receptor; TRHR cells, fluo-8 calcium fluorescence, EC20 TRH enhancement; enhancement, % at 2 µM; 360,000 tested, 0.66% active; AID 493056; in the data active = enhancement above about 30%; note: 0% is about no effect
Target sequence (P34981 whole entry, looked up): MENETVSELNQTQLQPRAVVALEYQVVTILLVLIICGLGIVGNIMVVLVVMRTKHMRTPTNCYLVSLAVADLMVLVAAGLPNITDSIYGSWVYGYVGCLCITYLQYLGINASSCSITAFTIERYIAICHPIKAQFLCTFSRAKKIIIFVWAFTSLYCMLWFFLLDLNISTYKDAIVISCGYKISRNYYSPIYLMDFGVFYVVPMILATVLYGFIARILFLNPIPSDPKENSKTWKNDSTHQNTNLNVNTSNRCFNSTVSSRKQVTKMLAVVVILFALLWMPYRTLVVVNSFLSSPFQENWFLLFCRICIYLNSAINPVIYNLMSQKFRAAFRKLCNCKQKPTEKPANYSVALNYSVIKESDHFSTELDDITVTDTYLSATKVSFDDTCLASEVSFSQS
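TRHR-expressing cells loaded with fluo-8 calcium dye were read kinetically (ex 480/em 530) during compound addition, then stimulated with an EC20 of TRH (10 nM final). Enhancement of the Gq-mediated intracellular calcium response was scored.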
D1 antagonist: antagonists of human D1 dopamine receptor. P21728. HEK293 TREx D1 cells, calcium flux, dopamine EC80; stronger effect = lower value. activity change, negative = inhibition, % at 10 µM. 360,000 tested, 3.2% active; in the data active = activity change below about -30%; note: % is set by controls: 0 for no effect and ±100 for the full control effect
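Calcium flux readout: force-coupled, inducible Hek293 Trex D1 line, cells induced overnight at 30 C with tetracycline, dye-loaded 30–90 min at RT. Antagonism scored against EC80 dopamine challenge given 180 s after compound.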
D1 PAM: enhances dopamine response at the human D1 receptor. P21728. HEK293 TREx D1 cells, calcium flux, dopamine EC20 potentiation. potentiation, % at 10 µM. 360,000 tested, 0.036% active; in the data active = potentiation above about 30%; note: 0% is about no effect
TRHR ag: agonists of human TRH receptor; TRHR cells, calcium flux fluo-8, FDSS agonist mode; P34981; activation, % at 2 µM; 360,000 tested, 0.18% active; note: 0% is about no effect
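Agonist-mode FDSS calcium read (Ex 480/Em 530, 1 s cycles) in 1536-well TRHR cells with fluo-8 dye, after 10-cycle baseline and 23 nL compound addition; TRH at EC20 (10 nM final) added afterwards for the enhancer phase.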
Starred values were filed as active, the others as inactive; . = no result given; ! = not active in a repeat. Cut-off read from the data, not from the text of the source, unless noted: active = activation above about 30%; inactive = the rest.

SMILES	D1 agonist	TRHR PAM	D1 antagonist	D1 PAM	TRHR ag
COc1ccc(CCNC(=O)c2c(C)cc(=O)oc2C)cc1OC	7	-4	30	0	0
COc1c(Cl)cc(C(=O)Nc2ccccc2C(=O)O)cc1Cl	3	2	-37*	6	0
CCOC(=O)c1cc(C)n(CC2CCC(C(=O)Nc3ccc(C(C)=O)cc3)CC2)c1C (configuration not stated)	6	13	-25	-2	1
Cn1c2cc(S(C)=O)sc2c2cnn(Cc3ccccc3F)c(=O)c21 (configuration not stated)	1	1	-14	-4	-1
CNC(=O)C1CC(=O)N/C(=N/N=C(\C)c2cccs2)S1 (configuration not stated)	0	-1	-32*	0	0
Nc1ccc(C(=O)Nc2ccc(OC(F)(F)C(F)F)c(NC(=O)c3ccc(N)cc3)c2)cc1	3	1	-32*	1	0
CN(Cc1ccccc1)c1oc(COc2ccccc2F)nc1C#N	29	5	-33*	.	-1
Cc1cccc(S(=O)Cc2ccc(C(=O)NC3CCCCCC3)o2)c1 (configuration not stated)	0	-12	-1	0	0
Cc1ccccc1NC(=O)CCc1c(C)nc2c(c1C)c(=O)n(C)c(=O)n2C	2	0	-6	-1	0
N=c1oc2ccccc2cc1C(=O)Nc1ccccc1	8	-2	18	0	0
COC(=O)CNc1c(-c2ccccc2)nc2ccc(Br)cn12	0	38*	10	2	-2
CCOC(=O)c1ccc(NC(=O)c2csnn2)cc1	-2	-5	11	-2	0
CC1CCN(S(=O)(=O)c2cn(C)c(=O)n(C)c2=O)CC1	-2	1	-61*	-10	1
COc1cccc(Nc2nnc(-c3cc4ccc(O)cc4oc3=O)s2)c1	369*	5	-28	7	70*
Clc1ccc(Cn2c(-c3cccnc3Cl)nc3ccccc32)cc1	2	-4	-45*	-7	1
CCN1CCN(c2nc3c(C)cccn3c(=O)c2/C=C(\C#N)C(=O)NCCOC)CC1	15	-5	-1	-8	30*
Cc1ccc(NC2CCCN(C(=O)CSc3ccncc3)C2)cc1C (configuration not stated)	-1	2	5	-4	0
COc1ccc(OC)c2c1sc(=NC(=O)C1CCCCC1)n2C	2	-5	-8	0	0
CCCSc1nsc(NC(=O)Nc2ccc(F)cc2F)n1	33*	16	-60*	-8	0
O=C1C(c2cccc(Br)c2)N(CCc2ccccc2)C(=O)CN1C1CCCCC1 (configuration not stated)	-2	6	-33*	-1	-1
COc1ccc(OC)c(C2(O)CSC(=Nc3cccnc3)N2Cc2ccco2)c1 (configuration not stated)	2	4	.	-2	-2
CCCC[N+](C)(C)CCC(=O)NC(C)(C)CS(=O)(=O)[O-]	3	2	-34*	-5	0
Cc1nn(CC(=O)NCc2ccc(N(C)C)cc2)c(=O)c2nn(-c3ccccc3)c(C)c12	1	-27	1	-1	0
CCOc1ccc(C(=O)Nc2cc(-c3cn4cccnc4n3)ccc2C)cc1OCC	0	3	-10	0	-1
Cc1cccc(OCC(=O)N(Cc2cccc(Cl)c2)Cc2ccco2)c1C	31*	-8	-17	-1	4
SMILES	D1 agonist	TRHR PAM	D1 antagonist	D1 PAM	TRHR ag
CN1CCc2ccccc2Cc2[nH]c3ccccc3c2CC1	-1	1	-107*	-7	0
NC(=O)C1CCN(S(=O)(=O)c2ccc(N3CCCCS3(=O)=O)cc2)CC1	-2	-2	4	0	1
O=C(Oc1ccc2c(=O)c(Oc3ccc4ccccc4c3)coc2c1)c1cccnc1	11	7	-37*	-9	0
CC(=O)Nc1nonc1-c1nnc(SCC(=O)Nc2cc(C)ccc2C)n1-c1ccccc1	4	-9	4	-1	0
O=C(CN1CCN(Cc2ccc3c(c2)OCO3)CC1)N1CCc2[nH]c3ccc(F)cc3c2C1	34*	-1	-27	-1	0
Cc1nn(C)cc1/C=N/NC(=O)C1(O)c2ccccc2-c2ccccc21	1	-2	-34*	-6	1
CCC(=O)Nc1ccc2nc(SCCOc3ccc(C)cc3OC)sc2c1	9	-1	-22	0	1
CCC(=NCc1ccco1)c1c(C(F)(F)F)[nH]n(-c2nc3ccccc3s2)c1=O	4	-3	5	1	-1
c1ccc(Cc2ccc(OCCCNC3CCCC3)cc2)cc1	56*	4	-23	2	3
COC(=O)c1ccc(Cn2ncc3c4sc(C)cc4n(C)c3c2=O)cc1	6	-5	0	-3	-1
O=C(COc1ccccc1C(=O)Nc1ccccc1)NCCc1ccccc1	10	5	-13	-3	1
CC1C(=O)N2CCCc3cc(NC(=O)C(=O)NCCc4ccccc4)cc1c32 (configuration not stated)	3	0	-35*	-16	0
CCOc1ccc(Cn2nnc(C(=O)Nc3cccc(SC)c3)c2N)cc1	28	8	23	5	2
CCOC(=O)N1CCN(C(=O)CSCc2nc(-c3ccccc3F)oc2C)CC1	7	3	-44*	5	0
COc1cc(NC(=O)CC(c2ccc(C)cc2)N2Cc3ccccc3C2=O)cc(OC)c1 (configuration not stated)	5	2	-9	-2	0
Cc1noc(Cn2c(=O)c3ccccc3n(CC(=O)Nc3ccc(C(C)C)cc3)c2=O)n1	4	4	-12	-2	1
CC1CCN(c2ncnc3ccccc23)CC1	22	-1	-34*	-5	2
Cc1cccc(Cn2c(=O)n(CC3CCC(C(=O)NC(C)C)CC3)c(=O)c3sccc32)c1 (configuration not stated)	2	3	4	-5	0
CCOc1nc(C)ccc1-c1noc(-c2ccco2)n1	3	-2	32	-5	-1
CSc1nn(Cc2ccccc2C)c(NC(C)=O)c1S(=O)(=O)c1ccc(C)cc1	5	4	-33*	-6	0
Cc1ccc(-c2nc(S(=O)(=O)c3ccc(C)cc3)c(SCC(=O)Nc3ccc(F)cc3)o2)cc1	3	-1	-61*	0	1
N=C1/C(=C\c2ccc(-c3ccc(C(=O)O)cc3)o2)C(=O)N=C2SC=C(c3ccccc3)N12	38*	4	-16	-5	0
Cc1ccc(NC(=O)C2CCN(S(=O)(=O)c3c(C)noc3/C=C/c3ccco3)CC2)cc1C	3	2	-2	3	1
N#Cc1c(C(F)(F)F)cc(-c2ccccc2)nc1SCc1nc(N)nc(N2CCOCC2)n1	70*	-4	-17	-3	23
O=C(NC1CCCCCC1)C1CCN(S(=O)(=O)c2ccc(F)cc2)CC1	2	-3	-4	4	0
Cc1ccc2nc(N=C(N)N)nc(C)c2c1	1	-9	-52*	-9	0

Compound activity as filed in PubChem BioAssay.
